Test [1] is described as follows: small molecules captured by biotinylated probe aFSTL3 – biochemical, small-molecule microarray, fluorescence 635/667, stem cell growth factor project, primary screen (AID 1064).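 Further: measures binding of the biotinylated anti-FSTL3 antibody to printed compounds.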 The following applies: higher = more signal.
Test [2] can be described thus: binders from COS7 lysate, DM2A8 probe, primary screen, torsin A project, cell lysate, small-molecule microarray, fluorescence 635/667 (AID 1065). The following applies: higher = more signal, COS7 lysate expressing mutant human TOR1A.
Test [3] can be described thus: small molecules captured by biotinylated probe aFGF2 – biochemical, small-molecule microarray, fluorescence 635/667, stem cell growth factor project, primary screen (AID 1067).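 Further: measures binding of biotinylated aFGF2 protein to printed compounds on slides; z-score merges feature fluorescence and signal-to-noise across triplicate slides.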 The following applies: higher = more signal.
The nature of test [4]: small molecules captured by biotinylated probe aFGF10 – biochemical, small-molecule microarray, fluorescence 635/667, stem cell growth factor project, primary screen (AID 1071).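 Further: score merges 667 nm spot intensity and signal to noise from triplicate slides.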 The following applies: higher = more signal.
Test [5] addresses Neurogenic locus notch homolog protein 2 (Homo sapiens) (UniProt Q04721). As to the kind of experiment: small molecules binding Notch2 protein – biochemical, small-molecule microarray, 635 nm fluorescence, stem cell growth factors, primary screen (AID 1073). Particulars: higher = more signal.
Test [6] deals with Pro-neuregulin-1, membrane-bound isoform (Homo sapiens) (UniProt Q02297). Briefly: small molecules binding neuregulin-1 protein – biochemical, small-molecule microarray, fluorescence 635/667, psychiatric disease protein project, primary screen (AID 1075).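 Further: score combines 667 nm spot fluorescence with signal to noise.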 The following applies: NRG1 binding, 635 nm fluorescence, higher = more signal.
Test [7] has as its system Neuregulin-1 EGF-like domain. Briefly: small molecules binding NRG1 EGF domain – biochemical, small-molecule microarray, 635 nm fluorescence, primary screen (AID 1081).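 Further: binding of the protein to compounds printed on small-molecule microarray slides.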 The following applies: higher = more signal.
Test [8] can be described thus: FRG1 expression reporter modulators in myotubes – cell-based, C2C12 myotubes, firefly/Renilla luciferase, luminescence, FRG1 inhibition for FSHD, primary screen (AID 1084). The following applies: FRG1 promoter luciferase, higher = more signal, called active from +8 up or from −8 down.
The nature of test [9]: small molecules captured by biotinylated probe aFST – biochemical, small-molecule microarray, fluorescence 635/667, stem cell growth factor project, primary screen (AID 1086).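 Further: score merges 667 nm fluorescence with signal-to-noise of each printed compound spot.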 The following applies: higher = more signal.
Test [10] in a line: binders of probe aHhip on microarray, primary screen, stem cell growth factor project, biochemical, small-molecule microarray, fluorescence 635/667 (AID 1087).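 Further: score merges spot fluorescence at 667nm with spot signal to noise ratio.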 The following applies: higher = more signal.
The test system of test [11] is PRMT1 (protein arginine N-methyltransferase 1). As to the kind of experiment: small molecules binding arginine methyltransferase PRMT1 – biochemical, small-molecule microarray, 635 nm fluorescence, primary screen (AID 1088).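 Further: binding of Prmt1 protein to compounds spotted on small-molecule microarray slides.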 The following applies: higher = more signal.
Test [12] in a line: growth effects on S. cerevisiae YJM789 – YJM789 clinical isolate, OD600, 24 h, basal, primary screen (AID 1089).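 Further: growth of clinical yeast isolate S. cerevisiae YJM 789 seeded 1000 cells per well; test concentration not given here.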 The following applies: higher = more signal, called active from +8 up or from −8 down.
Test [13] can be described thus: S. pombe growth modifiers, basal conditions – strain 972, OD600, 24 h, no modulator, primary screen (AID 1090).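 Further: basal condition with compound alone and no growth modifier present; test concentration not given here.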 The following applies: S. pombe 972 growth, higher = more signal, called active from +8 up or from −8 down.
Test [14] in a line: budding yeast growth modifiers under rapamycin – strain BY4716, OD600, 96 h, primary screen (AID 1091). Further: test concentration not given here. The following applies: S. cerevisiae BY4716 + rapamycin, higher = more signal, called active from +8 up or from −8 down.
Test [15] concerns the target Torsin-1A-interacting protein 2 (Homo sapiens) (UniProt Q8NFQ8). Briefly: small molecules binding lysate-expressed LULL1 – cell lysate, human LULL1 lysate, 635/667 nm fluorescence, primary screen (AID 1092).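 Further: probe is lysate of COS7 cells overexpressing human LULL1; score merges per-feature 667 nm fluorescence with signal-to-noise.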 Particulars: small-molecule microarray, hLULL1 lysate binding, 635 nm fluorescence; higher = more signal.
Test [16] can be described thus: optical density change of DRC41 E. coli – strain DRC41, OD650, 24 h, E. coli filamentation project, primary screen (AID 1093).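 Further: MC1000 strain lacking acrAB efflux and sulA so SOS filamentation is blocked; test concentration not given here.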 Particulars: E. coli DRC41 growth, higher = more signal, called active from +8 up or from −8 down.
Test [17] can be described thus: probe aLefty2 binding to arrayed compounds – biochemical, biotinylated probe, 635/667 nm fluorescence, primary screen (AID 1094).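 Further: score merges spot fluorescence near 667 nm with spot signal-to-noise ratio.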 The following applies: small-molecule microarray, higher = more signal.
The subject of test [18] is Noggin (protein binding on small-molecule microarray). As to the kind of experiment: small molecules binding Noggin protein – biochemical, 635/667 nm fluorescence, primary screen (AID 1095).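 Further: score merges 667 nm feature fluorescence with signal to noise over triplicate slides.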 Particulars: 635 nm fluorescence, higher = more signal.
Test [19] has as its target Neurogenic locus notch homolog protein 3 (Homo sapiens) (UniProt Q9UM47). As to the kind of experiment: small molecules binding NOTCH3 protein – biochemical, 635/667 nm fluorescence, primary screen (AID 1096). The following applies: small-molecule microarray, 635 nm fluorescence, higher = more signal.
Test [20] is described as follows: probe aEGFR binding to arrayed compounds – biochemical, biotinylated probe, 635/667 nm fluorescence, primary screen (AID 1097).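 Further: probe is a biotinylated anti-EGFR antibody binding compounds printed on slides; score combines fluorescence near 667 nm and signal to noise of each spot.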 Particulars: small-molecule microarray, higher = more signal.

The source made the active and inactive calls.

Neurogenic locus notch homolog protein 2 (Homo sapiens), sequence (Q04721 whole entry, looked up, canonical isoform): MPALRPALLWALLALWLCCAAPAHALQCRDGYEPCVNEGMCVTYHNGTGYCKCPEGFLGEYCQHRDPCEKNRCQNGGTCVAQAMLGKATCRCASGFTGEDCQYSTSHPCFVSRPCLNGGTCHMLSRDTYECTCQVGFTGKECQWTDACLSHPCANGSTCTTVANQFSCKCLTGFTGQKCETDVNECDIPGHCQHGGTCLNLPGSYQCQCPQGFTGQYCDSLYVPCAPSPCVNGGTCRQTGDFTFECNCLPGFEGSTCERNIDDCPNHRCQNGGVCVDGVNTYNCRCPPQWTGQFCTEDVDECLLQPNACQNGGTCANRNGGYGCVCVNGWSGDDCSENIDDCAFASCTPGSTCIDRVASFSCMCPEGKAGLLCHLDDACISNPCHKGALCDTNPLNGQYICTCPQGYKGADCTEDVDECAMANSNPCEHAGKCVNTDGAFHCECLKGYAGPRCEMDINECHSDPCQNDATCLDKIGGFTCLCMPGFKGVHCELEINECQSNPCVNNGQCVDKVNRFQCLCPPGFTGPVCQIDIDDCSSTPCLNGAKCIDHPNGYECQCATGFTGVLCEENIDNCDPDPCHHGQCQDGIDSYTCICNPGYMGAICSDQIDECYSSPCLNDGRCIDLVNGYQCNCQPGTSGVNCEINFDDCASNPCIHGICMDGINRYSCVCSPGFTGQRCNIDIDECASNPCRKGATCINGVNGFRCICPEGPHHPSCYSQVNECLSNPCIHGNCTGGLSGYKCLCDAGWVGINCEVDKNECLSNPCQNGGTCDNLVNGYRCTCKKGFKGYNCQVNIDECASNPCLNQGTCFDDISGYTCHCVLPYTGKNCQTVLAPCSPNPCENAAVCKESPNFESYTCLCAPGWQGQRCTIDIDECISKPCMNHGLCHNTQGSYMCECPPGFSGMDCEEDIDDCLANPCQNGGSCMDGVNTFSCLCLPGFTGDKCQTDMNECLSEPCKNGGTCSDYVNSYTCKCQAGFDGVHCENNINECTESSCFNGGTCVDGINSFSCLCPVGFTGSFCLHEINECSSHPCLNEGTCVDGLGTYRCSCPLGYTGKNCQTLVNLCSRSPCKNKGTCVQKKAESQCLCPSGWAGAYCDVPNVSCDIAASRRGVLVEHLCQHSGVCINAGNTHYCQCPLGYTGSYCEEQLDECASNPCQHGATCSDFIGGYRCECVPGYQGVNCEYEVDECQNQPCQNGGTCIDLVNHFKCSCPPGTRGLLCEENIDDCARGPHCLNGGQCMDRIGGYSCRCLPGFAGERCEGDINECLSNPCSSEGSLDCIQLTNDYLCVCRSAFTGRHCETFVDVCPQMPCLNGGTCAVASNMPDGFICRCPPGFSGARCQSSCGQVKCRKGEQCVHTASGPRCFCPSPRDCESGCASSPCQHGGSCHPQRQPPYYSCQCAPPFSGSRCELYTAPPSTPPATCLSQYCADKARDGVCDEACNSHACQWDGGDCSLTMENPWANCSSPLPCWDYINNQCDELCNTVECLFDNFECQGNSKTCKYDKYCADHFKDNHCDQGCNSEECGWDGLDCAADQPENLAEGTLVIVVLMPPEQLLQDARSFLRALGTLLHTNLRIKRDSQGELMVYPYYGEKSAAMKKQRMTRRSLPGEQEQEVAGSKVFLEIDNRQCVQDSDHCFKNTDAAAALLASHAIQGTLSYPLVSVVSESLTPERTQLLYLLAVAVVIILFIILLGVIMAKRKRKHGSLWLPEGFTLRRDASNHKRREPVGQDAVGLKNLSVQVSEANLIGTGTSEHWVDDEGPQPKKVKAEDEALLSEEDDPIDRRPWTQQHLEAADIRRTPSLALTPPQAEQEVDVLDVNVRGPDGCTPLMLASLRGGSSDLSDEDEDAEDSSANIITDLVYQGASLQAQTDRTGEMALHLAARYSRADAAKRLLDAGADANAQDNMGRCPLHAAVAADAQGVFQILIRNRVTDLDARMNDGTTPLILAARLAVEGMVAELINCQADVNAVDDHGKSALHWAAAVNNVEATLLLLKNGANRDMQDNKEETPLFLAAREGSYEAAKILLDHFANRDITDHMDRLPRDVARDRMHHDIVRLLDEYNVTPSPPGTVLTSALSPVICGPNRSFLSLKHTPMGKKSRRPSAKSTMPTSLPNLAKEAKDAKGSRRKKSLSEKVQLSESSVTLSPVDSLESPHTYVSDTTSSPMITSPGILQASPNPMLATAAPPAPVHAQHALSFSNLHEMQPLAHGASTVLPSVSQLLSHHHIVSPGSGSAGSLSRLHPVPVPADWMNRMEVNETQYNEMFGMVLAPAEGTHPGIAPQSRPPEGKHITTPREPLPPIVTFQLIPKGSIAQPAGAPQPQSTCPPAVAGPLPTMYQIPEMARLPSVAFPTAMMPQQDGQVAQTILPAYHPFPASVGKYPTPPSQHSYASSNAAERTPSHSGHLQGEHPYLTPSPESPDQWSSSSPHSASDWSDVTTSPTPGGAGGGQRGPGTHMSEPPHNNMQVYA
Torsin-1A-interacting protein 2 (Homo sapiens), sequence (Q8NFQ8 whole entry, looked up): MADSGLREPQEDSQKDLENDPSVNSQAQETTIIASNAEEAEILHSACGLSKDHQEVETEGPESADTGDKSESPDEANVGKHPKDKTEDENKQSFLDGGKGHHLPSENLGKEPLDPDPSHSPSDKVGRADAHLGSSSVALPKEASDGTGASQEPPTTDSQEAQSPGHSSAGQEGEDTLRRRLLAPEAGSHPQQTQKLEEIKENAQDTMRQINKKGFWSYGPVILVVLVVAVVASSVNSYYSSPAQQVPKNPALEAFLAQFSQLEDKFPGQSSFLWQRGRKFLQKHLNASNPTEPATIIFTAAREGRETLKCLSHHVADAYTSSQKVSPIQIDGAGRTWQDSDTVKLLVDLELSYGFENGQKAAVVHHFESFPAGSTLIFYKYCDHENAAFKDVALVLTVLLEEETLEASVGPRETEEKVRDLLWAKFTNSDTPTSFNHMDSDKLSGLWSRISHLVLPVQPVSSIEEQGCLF
Pro-neuregulin-1, membrane-bound isoform (Homo sapiens), sequence (Q02297 whole entry, looked up, the tested form may be a part, canonical isoform): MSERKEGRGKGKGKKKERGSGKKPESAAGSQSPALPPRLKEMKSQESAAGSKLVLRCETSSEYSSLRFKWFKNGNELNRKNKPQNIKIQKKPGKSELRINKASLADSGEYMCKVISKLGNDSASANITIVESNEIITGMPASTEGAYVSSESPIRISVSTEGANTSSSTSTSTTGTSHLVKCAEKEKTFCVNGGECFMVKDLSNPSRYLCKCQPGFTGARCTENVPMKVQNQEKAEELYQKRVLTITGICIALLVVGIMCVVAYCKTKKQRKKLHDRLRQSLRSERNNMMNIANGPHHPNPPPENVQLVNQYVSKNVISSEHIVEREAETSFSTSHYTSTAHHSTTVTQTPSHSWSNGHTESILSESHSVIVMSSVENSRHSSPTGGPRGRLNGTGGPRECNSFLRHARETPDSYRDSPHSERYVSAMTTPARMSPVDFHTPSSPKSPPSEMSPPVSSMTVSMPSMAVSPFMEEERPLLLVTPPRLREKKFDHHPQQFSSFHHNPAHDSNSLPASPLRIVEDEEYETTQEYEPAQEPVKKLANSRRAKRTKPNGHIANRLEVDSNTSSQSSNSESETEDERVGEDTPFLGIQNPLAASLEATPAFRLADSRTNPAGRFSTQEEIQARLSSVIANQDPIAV

Take `CCOC(=O)C[C@H]1[C@H](OC(=O)c2ccc(-c3ccccc3)cc2)[C@@H](NC(=O)c2ccccc2)c2cc(OCCCO)ccc2N1C(=O)c1ccccc1`: the composite z-score in test [1] is -0.3; in test [2] it was 0.707; in test [3], 0.0216; in [4] it was 0.281; in [5], 0.741; in [6] it was 0.622. For the same molecule, the composite z-score in test [7] amounted to 0.773; in test [9] it was 0.515; in [10], 0.201; in test [11] it was 1.35; in test [15], 1.69; in test [17], 0.0921. The composite z-score in test [18] was -0.0461; in test [19] it was 0.526; in test [20] it was -0.019. Further, the z-score in test [8] is -0.867 (inactive); in test [12] it was -1.08 (inactive); in test [13] it was -1.94 (inactive); in test [14], -0.596 (inactive); in test [16], 2.17 (inactive).
In the case of `CC(C)(C)OC(=O)CC[C@@]12N=C(c3ccc(OCCCO)cc3)O[C@@H]1c1ccccc1N(Cc1ccccc1)C2=O`, the composite z-score is 0.96 in [1]; 0.842 in test [2]; -0.0481 in [3]; -0.422 in test [4]; 0.246 in test [5]; 0.778 in test [6]. Also, the composite z-score in [7] is 1.21; in test [9], 0.439; in test [10] it was -0.0645; in test [11], 1.32; in [15], 3.26; in test [17], 0.0622. Moreover, the composite z-score was 0.753 in test [18], 1.05 in [19] and -0.0497 in test [20]. The z-score in test [8] is -3.31 (inactive); in test [12], 0.0492 (inactive); in [13] it was -1.2 (inactive); in test [14] it was 3.98 (inactive); in [16], 1.55 (inactive).
On to `COc1ccc([Si](C)(C)[C@H]2[C@H](CC(=O)N(CCO)Cc3ccccc3)O[C@@]3(C(=O)N(Cc4cccc(N5C(=O)COc6ccccc65)c4)c4ccccc43)[C@@H]2C)cc1`, for which the composite z-score was 1.54 in test [1]; 0.347 in [2]; -0.106 in [3]; 0.585 in test [4]; 0.703 in test [5]; 1.11 in test [6]. For the same molecule, the composite z-score in test [7] is 1.27; in [9] it was -0.103; in test [10], 0.245; in [11], 1.44; in [15] it was 2.13; in test [17] it was -0.0846. The figures for the composite z-score in test [18], in test [19] and in test [20] were 0.97, 0.496 and 0.0927, respectively. Moreover, the z-score in [8] was -1.84 (inactive); in test [12] it was 2.21 (inactive); in [13] it was 0.272 (inactive); in test [14], 3.48 (inactive); in test [16], 2.09 (inactive).
Consider `O=C(NCC(F)(F)F)[C@@H]1c2ccccc2C(=O)N(C2Cc3ccccc3C2)[C@H]1c1ccc(CO)cc1`, for which the composite z-score was 0.833 in test [1]; -0.67 in test [2]; -0.0487 in test [3]; -0.514 in test [4]; -0.98 in test [5]; -0.0643 in test [6]. The composite z-score is 0.0014 in [7]; -0.187 in test [9]; -0.353 in test [10]; -0.236 in test [11]; 0.492 in test [15]; 0.107 in [17]. Further, the composite z-score was -1.29 in test [18], -0.844 in test [19] and -0.129 in test [20]. Moreover, the z-score in test [8] is -0.827 (inactive); in [12] it was -0.62 (inactive); in [13], -1.06 (inactive); in test [14], -0.501 (inactive); in test [16], 2.12 (inactive).
Take `C=CCC1(CC=C)C[C@H]2CO[C@H](c3ccc(OC)cc3)N2C1=O`: the composite z-score is 0.79 in test [1]; 0.533 in test [2]; -0.107 in test [3]; 0.201 in test [4]; -0.412 in test [5]; 0.0973 in test [6]. Besides, the composite z-score was 0.523 in test [7]; 0.132 in test [9]; -0.0994 in test [10]; -0.109 in [11]; 0.288 in test [15]; 0.109 in test [17]. In addition, the composite z-score is 0.377 in test [18], -0.638 in test [19] and -0.0204 in [20]. Further, the z-score in [8] is -0.465 (inactive); in test [12], -0.137 (inactive); in [13], -2.77 (inactive); in [14], -0.484 (inactive); in [16], 2 (inactive).
